Source: PubChem BioAssay (Tox21)
Results filed as inconclusive are left out. Active and inactive are the calls of the source. Unless noted, calls come from the whole dose curve; as a rule, active = well fitted curve in the direction sought with a large enough effect in the repeat runs; inconclusive = weak or mixed curves; inactive = no such curve, though single readings can be large; an effect the other way counts as inactive or inconclusive.

Tests used:
[1] = qHTS assay to identify small molecule antagonists of the estrogen related receptor (ERR) signaling pathway from Tox21 library - cell viability counter screen (AID 1224834); note: nearly all actives have a fitted effect of over 30% in size
How it was run: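 ERR reporter cells, 2,000 per well, rested 6 h, then exposed to compound in DMSO for 17.5 hours at 37 C. Viability read as fluorescence after 30 min with CellTiter-Fluor.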

[2] = molecular target: Luciferin 4-monooxygenase (Photinus pyralis) (UniProt P08659); experiment: qHTS assay to identify small molecule inhibitors of firefly luciferase (AID 1224835); note: nearly all actives have a fitted effect of over 25% in size; note: potency is the fitted concentration of half-maximal effect
Luciferin 4-monooxygenase (Photinus pyralis), sequence (P08659 whole entry, looked up): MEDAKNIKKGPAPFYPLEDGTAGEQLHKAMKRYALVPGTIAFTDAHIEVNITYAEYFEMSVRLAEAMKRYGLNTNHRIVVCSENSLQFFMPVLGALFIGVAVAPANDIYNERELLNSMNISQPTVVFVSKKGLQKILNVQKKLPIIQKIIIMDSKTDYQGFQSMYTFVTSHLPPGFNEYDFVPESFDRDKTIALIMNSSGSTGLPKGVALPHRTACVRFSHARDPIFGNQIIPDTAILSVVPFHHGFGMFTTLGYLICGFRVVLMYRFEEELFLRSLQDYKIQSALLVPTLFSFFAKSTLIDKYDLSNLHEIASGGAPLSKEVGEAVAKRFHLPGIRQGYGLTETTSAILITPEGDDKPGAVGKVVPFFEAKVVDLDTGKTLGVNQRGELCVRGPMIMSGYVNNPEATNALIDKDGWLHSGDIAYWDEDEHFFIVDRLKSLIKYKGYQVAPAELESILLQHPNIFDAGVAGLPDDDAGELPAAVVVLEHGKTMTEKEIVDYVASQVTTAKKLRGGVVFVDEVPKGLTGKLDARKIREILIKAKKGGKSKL
How it was run: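 Inhibition of purified Photinus luciferase is measured by luminescence. Substrate levels (D-luciferin, ATP) sit at their KM values. Each compound is tested in a concentration series.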

[3] = qHTS assay to identify small molecule agonists of the constitutive androstane receptor (CAR) signaling pathway - cell viability counter screen (AID 1224836); note: nearly all actives have a fitted effect of over 45% in size
How it was run: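 Counter screen multiplexed with the CAR reporter readout: HepG2 cells co-transfected with hCAR and the CYP2B6-2.2kb construct receive a 15-concentration compound series and 0.75 uM PK11195 (final), then CellTiter-Fluor fluorescence is read after 23 h.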

[4] = qHTS assay to identify small molecule antagonists of the constitutive androstane receptor (CAR) signaling pathway - cell viability counter screen (AID 1224837); note: nearly all actives have a fitted effect of over 45% in size
How it was run: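 HepG2 cells stably carrying hCAR and CYP2B6-2.2kb reporter, stimulated with 50 nM CITCO and compounds at 15 concentrations for 23 h at 37 C. Viability measured by CellTiter-Fluor fluorescence.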

[5] = molecular target: Nuclear receptor subfamily 1 group I member 3 (Homo sapiens) (UniProt Q14994); experiment: qHTS assay to identify small molecule antagonists of the constitutive androstane receptor (CAR) signaling pathway (AID 1224838); note: nearly all actives have a fitted effect of over 40% in size
Nuclear receptor subfamily 1 group I member 3 (Homo sapiens), sequence (Q14994 whole entry, looked up): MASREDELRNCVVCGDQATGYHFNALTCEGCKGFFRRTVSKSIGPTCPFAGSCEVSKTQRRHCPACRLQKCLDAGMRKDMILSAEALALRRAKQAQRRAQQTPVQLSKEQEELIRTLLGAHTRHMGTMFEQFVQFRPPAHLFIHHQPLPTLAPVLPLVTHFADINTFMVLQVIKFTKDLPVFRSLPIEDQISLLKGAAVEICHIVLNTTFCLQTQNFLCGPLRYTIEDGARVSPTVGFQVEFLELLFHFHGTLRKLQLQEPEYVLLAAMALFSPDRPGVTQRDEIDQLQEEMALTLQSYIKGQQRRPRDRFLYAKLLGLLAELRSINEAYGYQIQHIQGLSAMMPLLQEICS
How it was run: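 HepG2 cells stably carrying hCAR and a CYP2B6-2.2kb luciferase reporter, seeded 4 hrs before compound (15 concentrations). Stimulated with 50 nM CITCO for 24 hr at 37 C. ONE-Glo luminescence read after 30 min at room temperature.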

[6] = molecular target: Nuclear receptor subfamily 1 group I member 3 (Homo sapiens) (UniProt Q14994); experiment: qHTS assay to identify small molecule agonists of the constitutive androstane receptor (CAR) signaling pathway (AID 1224839); note: nearly all actives have a fitted effect of over 15% in size; note: potency is the fitted concentration of half-maximal effect
How it was run: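 A 15-concentration quantitative screen uses HepG2 cells co-transfected stably with human CAR and CYP2B6-2.2kb reporter. Treatment lasts 24 h with 0.75 uM PK11195 final present; ONE-Glo luminescence is the signal.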

[7] = qHTS assay to identify small molecule antagonists of the estrogen related receptor signaling pathway with the pleiotropic PPARgamma coactivator (PGC) from Tox21 10K library - cell viability counter screen (AID 1224840; active = well fitted cell-killing curve with a large enough effect in the repeat runs, not every such curve was filed as active; note: nearly all actives have a fitted effect of over 40% in size)
How it was run: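 PGC/ERR cells (2,000/well) plated 6 h, then compound-treated for 17.5 h at 37 C. Viability measured by CellTiter-Fluor fluorescence after 30 min at 37 C, multiplexed with the pathway assay.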

[8] = molecular target: Thyrotropin receptor (Homo sapiens) (UniProt P16473); experiment: qHTS assay to identify small molecule agonists of the thyroid stimulating hormone receptor (TSHR) signaling pathway (AID 1224843; calls by dose curve; note: nearly all actives have a fitted effect of over 45% in size)
Thyrotropin receptor (Homo sapiens), sequence (P16473 whole entry, looked up): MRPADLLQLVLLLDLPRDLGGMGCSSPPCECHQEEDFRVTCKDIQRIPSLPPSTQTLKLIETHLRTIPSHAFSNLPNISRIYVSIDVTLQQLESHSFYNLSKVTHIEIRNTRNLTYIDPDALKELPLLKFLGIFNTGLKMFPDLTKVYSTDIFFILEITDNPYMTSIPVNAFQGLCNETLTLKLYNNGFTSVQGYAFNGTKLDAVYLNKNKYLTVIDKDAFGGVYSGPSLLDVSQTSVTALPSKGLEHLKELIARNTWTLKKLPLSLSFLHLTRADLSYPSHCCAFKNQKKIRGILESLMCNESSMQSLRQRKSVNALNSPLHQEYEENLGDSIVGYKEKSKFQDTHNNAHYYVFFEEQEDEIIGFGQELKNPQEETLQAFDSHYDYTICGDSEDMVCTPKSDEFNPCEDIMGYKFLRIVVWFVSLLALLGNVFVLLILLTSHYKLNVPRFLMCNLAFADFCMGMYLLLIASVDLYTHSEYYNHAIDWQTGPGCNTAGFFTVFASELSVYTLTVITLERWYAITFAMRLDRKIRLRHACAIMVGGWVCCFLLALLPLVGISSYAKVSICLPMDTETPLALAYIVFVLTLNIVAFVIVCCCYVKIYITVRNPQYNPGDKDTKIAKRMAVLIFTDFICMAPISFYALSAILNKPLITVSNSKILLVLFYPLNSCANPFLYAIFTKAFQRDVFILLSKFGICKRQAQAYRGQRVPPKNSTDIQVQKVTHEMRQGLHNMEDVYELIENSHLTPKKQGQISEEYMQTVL
How it was run: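 Screening of the Tox21 10K collection used HEK293 cells engineered with TSHR at 800 cells per well. After a 30-min room-temperature compound exposure, HTRF cAMP reagents were added and fluorescence recorded 1 h later.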

[9] = qHTS assay to identify small molecule agonists of the hypoxia (HIF-1) signaling pathway - cell viability counter screen (AID 1224844; calls by dose curve; note: nearly all actives have a fitted effect of over 50% in size)
How it was run: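 HRE-bla ME-180 cells, 2,000/well in 0.5% dialyzed FBS medium, treated 17 h at 37C with compounds. Viability read in the same wells as the bla reporter, by CellTiter-Glo luminescence after 30 min at room temperature.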

[10] = qHTS assay to identify small molecule agonists of H2AX (AID 1224845; active = well fitted activation curve with a large enough effect in the signal ratio in the repeat runs, not every such curve was filed as active; the % refers to the signal ratio)
How it was run: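 Phospho-H2AX Ser139 measured by HTRF (ex 320 nm; em 665 and 620 nm) after 24 hr antibody incubation. Compounds, 15 concentrations, 0.76% DMSO, were applied to CHO-K1 cells for 3hr at 37C before lysis.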

[11] = qHTS assay to identify small molecule agonists of the hypoxia (HIF-1) signaling pathway (AID 1224846; active = well fitted activation curve with a large enough effect in the signal ratio in the repeat runs, not every such curve was filed as active; the % refers to the signal ratio)
How it was run: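 HRE-bla ME-180 beta-lactamase reporter cells in medium with 0.5% dialyzed FBS, pre-incubated 5 h then exposed to compounds 17 h at 37C, 5% CO2; reporter induction read with CCF4-AM FRET substrate.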

[12] = qHTS assay to identify small molecule agonists of H2AX - cell viability counter screen (AID 1224847; calls by dose curve; note: top concentration of the series differs between compounds; nearly all actives have a fitted effect of over 30% in size)
How it was run: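 We seed wild-type CHO-K1 cells overnight, treat them for 3 hr at 37C with compounds in 15-concentration series, and quantify remaining viability by CellTiter-Glo luminescence.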

[13] = qHTS RealTime-Glo MT Cell Viability Assay in HepG2 cells - 24 hour (AID 1224867); note: nearly all actives have a fitted effect of over 50% in size
How it was run: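 Real-time, nonlytic viability: 600 HepG2 cells/well mixed with NanoLuc enzyme plus prosubstrate; 5 h settle, compound (DMSO) added by pintool; luminescence monitored over 40 h at 37 C.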

[14] = qHTS RealTime-Glo MT Cell Viability Assay in HEK293 cells - 32 hour (AID 1224868); note: top concentration of the series differs between compounds; nearly all actives have a fitted effect of over 50% in size
How it was run: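 Cells + reagent dispensed (600 cells/well, HEK293) → 5 h at 37 C/5% CO2 → 23 nL compound in DMSO pinned → 40 h at 37 C → luminescence read at 0, 8, 16, 24, 32, 40 h.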

[15] = A CellTox Green Cytotoxicity Assay to monitor cytotoxicity in HEK293 cells - 0 hour (AID 1224869); note: nearly all actives have a fitted effect of over 50% in size
How it was run: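 HEK293 cells, 600/well, were preincubated 5 hours and then exposed to compounds at 37 C for up to 40 hours. A cell-impermeant cyanine dye staining dead-cell DNA was read by fluorescence at 0, 8, 16, 24, 32 and 40 h time points.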

[16] = qHTS RealTime-Glo MT Cell Viability Assay in HepG2 cells - 40 hour (AID 1224870); note: nearly all actives have a fitted effect of over 50% in size
How it was run: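 Real-time viability: cells seeded at 600 per well together with NanoLuc and cell-permeant prosubstrate, compounds added after 5 h incubation. Luminescence tracked at 0, 8, 16, 24, 32 and 40 h of exposure.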

[17] = qHTS assay to identify small molecule antagonists of the estrogen related receptor signaling pathway with the pleiotropic PPARgamma coactivator (PGC) from Tox21 10K library (AID 1224841; call rule not given here)
How it was run: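 PGC/ERR cell line, 2,000 cells/well, pre-incubated 6 hours at 37 C, then exposed to compounds for 18 hours at 37 C; luciferase read with One-Glo luminescence after 30 min at room temperature.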

[18] = qHTS assay to identify small molecule agonists of the estrogen related receptor signaling pathway with the pleiotropic PPARgamma coactivator (PGC) from Tox21 10K library (AID 1224842); note: nearly all actives have a fitted effect of over 15% in size
How it was run: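 Luminescence from One-Glo (30 min, room temperature) measured after PGC/ERR cells had 18 h at 37 C with pinned compound (23 nL in DMSO). Cells had been seeded at 2,000 per well and pre-incubated 6 h.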

[19] = qHTS assay to identify small molecule antagonists of the estrogen related receptor (ERR) signaling pathway from Tox21 library (AID 1224848); note: nearly all actives have a fitted effect of over 50% in size
How it was run: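 Antagonist-mode screen of the Tox21 10K library in an NTP-provided ERR reporter cell line; 18 h compound exposure at 37 C, luminescence measured with ONE-Glo.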

[20] = qHTS assay to identify small molecule agonists of the estrogen related receptor (ERR) signaling pathway from Tox21 library (AID 1224849; calls by dose curve; note: nearly all actives have a fitted effect of over 15% in size); details: ERR reporter cell line, ONE-Glo luciferase, 18 h; at 92.4 µM (top of the series) unless noted
How it was run: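 ERR reporter cells (NTP line) pre-incubated 6 hours at 37 C, then exposed to compounds for 18 hours at 37 C. ONE-Glo luciferase luminescence was read after 30 minutes at room temperature.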
% is set by controls: 0 for no effect and ±100 for the full control effect.

CCN1CCCC1CNC(=O)C(O)(c1ccccc1)c1ccccc1 (stereo unspecified)
inactive: Potency [1] | Potency [2] | Potency [3] | Potency [4] | Potency [5] | Potency [6] | Potency [7] | Potency [8] | Potency [9] | outcome [10] | outcome [11] | Potency [12] | Potency [13] | Potency [14] | outcome [15] | Potency [16]

CCNc1nc(NCC)nc(SC)n1
inactive: Potency [1] | Potency [2] | Potency [3] | Potency [4] | Potency [5] | Potency [6] | Potency [7] | Potency [8] | Potency [9] | outcome [10] | outcome [11] | Potency [12] | Potency [13] | Potency [14] | outcome [15] | Potency [16]

CCCCCCCCBr
inactive: Potency [1] | Potency [2] | Potency [3] | Potency [4] | Potency [5] | Potency [6] | Potency [7] | Potency [8] | Potency [9] | outcome [10] | outcome [11] | Potency [12] | Potency [13] | Potency [14] | outcome [15] | Potency [16]

CCNP(=S)(OC)O/C(C)=C/C(=O)OC(C)C (stereo unspecified)
inactive: Potency [1] | Potency [2] | Potency [3] | Potency [4] | Potency [5] | Potency [7] | Potency [9] | outcome [10] | outcome [11] | Potency [12] | Potency [13] | Potency [14] | outcome [15] | Potency [16]
active: Potency [6] 27.3 µM

CC(C)C(C)(N)C#N (stereo unspecified)
inactive: Potency [1] | Potency [2] | Potency [3] | Potency [4] | Potency [5] | Potency [6] | Potency [7] | Potency [9] | outcome [11] | Potency [12] | Potency [13] | Potency [14] | outcome [15] | Potency [16]

CNC(=O)NC(O)C(Cl)(Cl)Cl (stereo unspecified)
inactive: Potency [1] | Potency [2] | Potency [3] | Potency [4] | Potency [5] | Potency [6] | Potency [7] | Potency [8] | Potency [9] | outcome [10] | outcome [11] | Potency [12] | Potency [13] | Potency [14] | outcome [15] | Potency [16]

C=CCc1cc(OC)c2c(c1)OCO2
inactive: Potency [1] | Potency [2] | Potency [3] | Potency [4] | Potency [5] | Potency [6] | Potency [7] | Potency [8] | Potency [9] | outcome [10] | outcome [11] | Potency [12] | Potency [13] | Potency [14] | outcome [15] | Potency [16]

CCN[C@@H](C)Cc1cccc(C(F)(F)F)c1
inactive: Potency [1] | Potency [2] | Potency [3] | Potency [4] | Potency [5] | Potency [6] | Potency [7] | Potency [8] | Potency [9] | outcome [11] | Potency [12] | Potency [13] | Potency [14] | outcome [15] | Potency [16]

N#CN
inactive: Potency [1] | Potency [2] | Potency [3] | Potency [4] | Potency [5] | Potency [6] | Potency [7] | Potency [9] | outcome [11] | Potency [12] | Potency [13] | Potency [14] | outcome [15] | Potency [16]

C=C(C)[C@H]1CN[C@H](C(=O)O)[C@H]1CC(=O)O
inactive: Potency [1] | Potency [2] | Potency [3] | Potency [4] | Potency [5] | Potency [6] | Potency [8] | Potency [9] | outcome [10] | Potency [12] | Potency [13] | Potency [14] | outcome [15] | Potency [16]

CCC1(c2ccccc2)C(=O)N(COC)C(=O)N(COC)C1=O
inactive: Potency [1] | Potency [2] | Potency [3] | Potency [4] | Potency [5] | Potency [7] | Potency [17] | Potency [18] | Potency [8] | Potency [9] | outcome [10] | outcome [11] | Potency [12] | Potency [19] | activity change, positive = activation [20] 4.72% [at 42.5 µM] | Potency [13] | Potency [14] | outcome [15] | Potency [16]

O=C(Cl)OCc1ccccc1
inactive: Potency [1] | Potency [2] | Potency [3] | Potency [4] | Potency [5] | Potency [6] | Potency [17] | Potency [18] | Potency [8] | Potency [9] | outcome [10] | outcome [11] | Potency [12] | Potency [19] | activity change, positive = activation [20] 6.05% | Potency [13] | Potency [14] | outcome [15] | Potency [16]

CCOC(=O)C(Cl)Cc1cc(-n2nc(C)n(C(F)F)c2=O)c(F)cc1Cl (stereo unspecified)
inactive: Potency [1] | Potency [2] | Potency [3] | Potency [4] | Potency [5] | Potency [9] | outcome [10] | outcome [11] | Potency [12] | Potency [13] | Potency [14] | outcome [15] | Potency [16]

CCOC(=O)COc1ccc(Cl)cc1Cl
active: Potency [2] 35.6 µM
inactive: Potency [1] | Potency [3] | Potency [4] | Potency [5] | Potency [7] | Potency [9] | outcome [10] | outcome [11] | Potency [12] | Potency [13] | Potency [14] | outcome [15] | Potency [16]

O=P(O)(O)c1ccccc1
inactive: Potency [1] | Potency [2] | Potency [3] | Potency [4] | Potency [5] | Potency [6] | Potency [8] | Potency [9] | outcome [10] | Potency [12] | Potency [13] | Potency [14] | outcome [15] | Potency [16]
